According to PubChem BioAssay (EPA / NIEHS):
Values joined by “and” are separate entries in the source; they are usually repeats but may differ in a detail not shown here. Equal entries are not always repeated. Where a structure was tested more than once in an assay, its records may differ in their call. Active and inactive are the calls of the source. The calls were made as follows: active = hit-call score of the fitted dose curve at least 0.9, where 1 is the maximum; inactive = score below 0.9.

molecular target: Nuclear respiratory factor 1 (Homo sapiens) (UniProt Q16656); experiment: ATG_NRF1_CIS: Attagene CIS-FACTORIAL HepG2 Assay for human Nuclear Respiratory Factor 1 (NRF1) Orphan Gene (AID 2282987); settings: HepG2 NRF1 cis-element reporter, Attagene multiplex; actives raise or lower the signal
Method: ATG_CIS is a cell-based, multiplexed-readout assay that uses HepG2, a human liver cell line, with measurements taken at 24 hours after chemical dosing in a 24-well plate.ATG_NRF1_CIS is one of 52 assay component(s) measured or calculated from the ATG_CIS assay. It is designed to make measurements of mRNA induction, a form of inducible reporter, as detected with fluorescence intensity signals by Reverse transcription polymerase chain reaction (RT-PCR) and Capillary electrophoresis technology.Data from the assay component ATG_NRF1_CIS was analyzed into 1 assay endpoint. This assay endpoint, ATG_NRF1_CIS, was analyzed with bidirectional fitting relative to DMSO as the negative control and baseline of activity. Using a type of inducible reporter, measures of mRNA for gain or loss-of-signal activity can be used to understand the reporter gene at the transcription factor-level as they relate to the gene NRF1. Furthermore, this assay endpoint can be referred to as a primary readout, because this assay has produced multiple assay endpoints where this one serves a reporter gene function. To generalize the intended target to other relatable targets, this assay endpoint is annotated to the dna binding intended target family, where the subfamily is nuclear respiratory factors.
Human liver HepG2 cells are transiently transfected with multiple reporter transcription units (MRTUs) in 6-well plates using FuGene 6 reagent (Roche; 3 ml FuGene/1 mg DNA). The MRTU constructs are regulated by a cis-regulating element (promoter). […] A major difference between the CIS and TRANS system is that in CIS activities of endogenous TFs are measured, whereas the TRANS assay evaluates changes in activities of exogenous, chimeric NR-Gal4 proteins. […] At the end of 24 hour incubation, total RNA was isolated using TriZol reagent (Invitrogen). The isolated RNA is then reverse-transcribed using oligo(dT) primer and Mo-MLV reverse transcriptase (Invitrogen) with DNAse I (Ambion) treatment for 30 min. The one-tenth of the produced cDNA was amplified by PCR using Taq DNA polymerase (Invitrogen) and two reporter sequence-specific primers. The PCR products were fluorescently labeled by primer extension with 6-arboxyfluorescein (6-FAM) 5'-labeled reporter sequence-specific primer (2 min at 95 C, 20 s at 68 C and 10 min at 72 C) and these products were digested with 5U of HpaI (New England Biolabs) for 2h at 37 C. The fragments were purified using Qiaquick PCR columns (Qiagen), analyzed on an ABI 3130xL genetic analyzer (Applied Biosystems) with peak positions identified by using a set of X-rhodamine (ROX)-labeled MapMarker1000 molecular weight standards (BioVentures). The raw capillary electrophoresis data was processed using Attagraph software (Attagene).

Nuclear respiratory factor 1 (Homo sapiens), sequence (Q16656 whole entry, looked up): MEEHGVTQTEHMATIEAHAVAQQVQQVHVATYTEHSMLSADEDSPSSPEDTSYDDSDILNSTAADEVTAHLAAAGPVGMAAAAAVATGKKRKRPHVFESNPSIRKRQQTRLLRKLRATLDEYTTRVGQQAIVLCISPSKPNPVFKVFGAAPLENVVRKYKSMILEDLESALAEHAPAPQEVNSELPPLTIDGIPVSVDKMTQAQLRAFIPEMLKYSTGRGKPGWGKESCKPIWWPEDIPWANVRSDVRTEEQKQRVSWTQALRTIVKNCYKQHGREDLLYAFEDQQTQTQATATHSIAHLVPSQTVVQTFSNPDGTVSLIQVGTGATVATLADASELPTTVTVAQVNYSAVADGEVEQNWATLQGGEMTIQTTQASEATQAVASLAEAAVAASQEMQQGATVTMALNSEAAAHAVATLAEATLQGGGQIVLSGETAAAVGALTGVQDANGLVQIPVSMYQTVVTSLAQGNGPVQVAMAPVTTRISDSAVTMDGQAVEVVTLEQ

SMILES | outcome | AC50
CCCCCCOC(C)=O | inactive | 
O=C(C=Cc1ccccc1)OCCCc1ccccc1 | inactive | 
CCCCCCCC1CCCC1=O (stereo not given) | inactive | 
O=C(c1ccc(OCCN2CCCCC2)cc1)c1c(-c2ccc(O)cc2)sc2cc(O)ccc12 | inactive | 19.6 µM (active) and 17.7 µM (active)
NC(=O)NC(N)=O | inactive | 
C[N+](C)(C)CCO | inactive | 
CCCCCCCCCCO[C@@H]1O[C@H](CO)[C@@H](O)[C@H](O)[C@H]1O | inactive | 
c1coc(CNc2ncnc3nc[nH]c23)c1 | inactive | 
CCCC1CCC(=O)CC1 | inactive | 
C=CCOC(=O)/C=C\C(=O)OCC=C | inactive | 
CCCCCCCCCC(=O)OCC | inactive | 
CCC(C)C1CCCCC1=O (stereo not given) | inactive | 
CCOC(=O)CC1(C)OCC(C)O1 (stereo not given) | inactive | 
O=C1CCC(=O)N1 | inactive | 
NC(=O)c1c(Cl)cccc1Cl | inactive | 
CCC(CC)CO | inactive | 
CC(CCO)CC(C)(C)C (stereo not given) | inactive | 
CC(C)(C)c1ccc(S)cc1 | inactive | 
CC1=CC(C)C(C=O)C(C)C1 (stereo not given) (tested in a mixture with another compound) | inactive | 
CN(C)C | inactive | 

SMILES | outcome | AC50
C=C/C(C)=C/C/C=C(\C)CCC=C(C)C | inactive | 
CCCCCCC(O)CCOC(C)=O (stereo not given) | inactive | 
CCCCCCCC(=O)N(C)C | inactive | 
CCCCCCOc1ccc(O)cc1 | inactive | 
Cc1cc(N)n(-c2ccccc2)n1 | inactive | 
CC(C)(O)CCc1ccccc1 | inactive | 
S=c1[nH][nH]c(=S)s1 | inactive | 
Brc1cc(Br)cc(Br)c1 | inactive | 
C=C(C)CCCC(C)CCO (stereo not given) | inactive | 
O=S1(=O)CC=CC1 | inactive | 
OCCN1CCOCC1 | inactive | 
CC(=O)c1ccc(O)cc1 | inactive | 
NC(N)=NC(N)=NCCc1ccccc1 | inactive | 
COc1ccc2[nH]cc(CCNC(C)=O)c2c1 | inactive | 
CCC(C)(C)c1cc(O)c(C(C)(C)CC)cc1O |  | 12.3 µM (active)
C[C@]12CC[C@@H]3c4ccc(O)cc4CC[C@H]3[C@@H]1CC[C@@H]2O | inactive | 
CCCCCCCCCCCCOCCOS(=O)(=O)O | inactive | 
Nc1cc([N+](=O)[O-])ccc1C(=O)O | inactive | 
CCCCOCCOCCO | inactive | 
